# Results: PubChem BioAssay (EPA / NIEHS)
# Records with an inconclusive call do not appear. The source made the active and inactive calls. The calls were made as follows, unless noted: active = hit-call score of the fitted dose curve at least 0.9, where 1 is the maximum; inconclusive = response in the unintended direction; inactive = score below 0.9.
# Legend:
# [1] = read-out: organic anion transporter (SLCO1B1), SLCO1B1 (gene 10599); assay: CLD_SLCO1B1_48hr: CellzDirect (CLD) Gene Expression Assay for organic anion transporter (SLCO1B1) at 48 hours (AID 2283707)
# Summary of the method: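 Primary human hepatocytes from two donor preparations dosed daily for two days with multiple concentrations, 0.2% DMSO vehicle. SLCO1B1 mRNA at 48 h by quantitative nuclease protection assay, chemiluminescence; gain-of-signal fitted versus DMSO.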
# [2] = Tanguay_ZF_120hpf_ActivityScore_legacy: (Legacy) Oregon State University Tanguay Lab 120 Hour Post-fertilization zebrafish Assay Score for Activity (AID 2283742);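 as to AC50: dechorionated Tropical 5D wild-type zebrafish embryos held singly per well; static exposure from 6 hpf until 120 hpf at 28 °C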
# Summary of the method: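 Dechorionated Tropical 5D embryos, one per well from 6 hpf, statically exposed to 120 hpf at 28 °C in 0.64% DMSO. Mortality and malformations scored binary by brightfield microscopy; activity score combines 18 endpoints, fitted positively versus DMSO.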
# [3] = read-out: glucuronosyltransferase (UGT1A1), UGT1A1 (gene 54658); assay: CLD_UGT1A1_48hr: CellzDirect (CLD) Gene Expression Assay for glucuronosyltransferase (UGT1A1) at 48 hours (AID 2283709);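 also: actives increase expression relative to DMSO so potency refers to induction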
# Summary of the method: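 Human primary hepatocytes dosed daily for two days (0.2% DMSO vehicle), harvested at 48 h. UGT1A1 mRNA induction measured by quantitative nuclease protection assay with chemiluminescence; gain of signal versus DMSO; cytotoxicity flagged from morphology.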
# [4] = read-out: HMG-CoA synthase (HMGCS2), HMGCS2 (gene 3158); assay: CLD_HMGCS2_48hr: CellzDirect (CLD) Gene Expression Assay for HMG-CoA synthase (HMGCS2) at 48 hours (AID 2283711)
# Summary of the method: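 Primary human hepatocytes from two donors dosed daily for two days, 0.2% DMSO vehicle. HMGCS2 mRNA measured 48 h after dosing by quantitative nuclease protection assay with chemiluminescent read-out; induction fitted relative to DMSO, cytotoxicity flagged by microscopy.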
# [5] = read-out: alkyl and aryl transferase (GSTA2), GSTA2 (gene 2939); assay: CLD_GSTA2_48hr: CellzDirect (CLD) Gene Expression Assay for alkyl and aryl transferase (GSTA2) at 48 hours (AID 2283708);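 also: active means mRNA induction above DMSO vehicle baseline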
# Summary of the method: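 Primary human hepatocytes dosed daily for two days (0.2% DMSO vehicle), harvested at 48 h. GSTA2 mRNA induction measured by quantitative nuclease protection assay with chemiluminescent imaging, fitted for gain of signal relative to DMSO.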
# [6] = target: Luciferin 4-monooxygenase (Photinus pyralis) (UniProt P08659); assay: CCTE_Simmons_QuantiLum_inhib_2: CCTE's Firefly Luciferase Inhibition Assay, Simmons Lab (AID 2283767);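 as to AC50: potency for inhibitors that lower luciferase luminescence relative to DMSO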
# Summary of the method: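 Cell-free recombinant firefly luciferase (5 ng/well) in 200mM potassium phosphate with 1 mg/ml BSA, 30 min at 37C with 8 concentrations from 5 nM to 87.5 uM [final], 0.5% DMSO. Luminescence read after D-luciferin (150uM)/dATP (147uM) reagent injection, pH 7.8; triplicates.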
# [7] = CEETOX_H295R_MTT_cell_viability: Viability Assessment in the CeeTox HT-H295R MTT Assay (AID 2283718; active = hit-call score of the fitted dose curve at least 0.9, where 1 is the maximum; inactive = score below 0.9)
# Summary of the method: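 Human H295R adrenal cells, prestimulated 48 h with 10 uM forskolin, were exposed 48 h to chemicals in 0.1% DMSO. Viability was measured in the same wells by MTT (0.5 mg/ml, 4 h, 37 C), absorbance 570/650 nm, as percent of controls.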
# [8] = test system: Thyroperoxidase (TPO), gene 445522; assay: CCTE_Simmons_GUA_TPO: CCTE's Guaiacol Assay for Thyroperoxidase (TPO) Inhibition, Simmons Lab (AID 2283750)
# Summary of the method: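 Porcine thyroid microsomes (25 ug) in 200mM potassium phosphate, preincubated 30 s at 37C with compound (8 concentrations, 5 nM–87.5 uM) and 35mM guaiacol; 1mM H2O2 starts reaction. Absorbance change at 450nm over first 80 s; loss of signal versus DMSO, three replicates.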
# [9] = STM_H9_CystineISnorm_perc: Stemina devTOX quickPredict H9 human embryonic stem cell (hESC)-based Assay for Cystine (CYSS) Metabolite Biomarker, Normalized (AID 2283713; active = hit-call score of the fitted dose curve at least 0.9, where 1 is the maximum; inactive = score below 0.9)
# Summary of the method: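 Undifferentiated H9 hESCs exposed 72 h, compound and media replaced every 24 h; final 24-h media analysed by UPLC-HRMS. Cystine normalized to C13 spike-in standard and median 0.1% DMSO control.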
# [10] = STM_H9_OrnCyssISnorm_ratio: Stemina devTOX quickPredict H9 human embryonic stem cell (hESC)-based Assay for Ornithine (ORN):Cystine (CYSS) Ratio (AID 2283714)
# Summary of the method: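 Undifferentiated H9 hESCs exposed 72 h, media and compound replaced every 24 h; final 24-h conditioned media deproteinized and analysed by UPLC-HRMS against C13 spike-ins. Value is the internal-standard-normalized ORN/CYSS ratio versus 0.1% DMSO.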
# [11] = STM_H9_OrnithineISnorm_perc: Stemina devTOX quickPredict H9 human embryonic stem cell (hESC)-based Assay for Ornithine (ORN) Metabolite Biomarker, Normalized (AID 2283712; active = hit-call score of the fitted dose curve at least 0.9, where 1 is the maximum; inactive = score below 0.9;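 also: ornithine released into spent medium during last day measured by mass spectrometry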)
# Summary of the method: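 Undifferentiated H9 hESCs exposed 72 h with daily media and compound renewal; final 24-h conditioned medium analysed by UPLC-HRMS. Ornithine peak area normalised to spiked C13 standard and to median 0.1% DMSO control; viability by CellTiter-Fluor.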
# [12] = read-out: sulfotransferase (SULT2A), SULT2A1 (gene 6822); assay: CLD_SULT2A_48hr: CellzDirect (CLD) Gene Expression Assay for sulfotransferase (SULT2A) at 48 hours (AID 2283710);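 also: hits raise SULT2A1 transcript above the 0.2% DMSO vehicle baseline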
# Summary of the method: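 Primary human hepatocytes (two donor preparations) dosed daily for two days with chemicals at multiple concentrations, vehicle 0.2% DMSO; SULT2A1 mRNA induction at 48 h by quantitative nuclease protection assay, chemiluminescent read-out, fitted for gain of signal versus DMSO.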
# [13] = ArunA_Migration_hNP: ArunA Biomedical's Oris Neuroprogenitor (hNP) Cell Migration Assay (AID 2283754)
# Summary of the method: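 Human H9-derived hNP1 neuroprogenitors on Matrigel with LIF/bFGF, plated around seeding stoppers for 16 h at 37C; stoppers removed at start of 72 h chemical exposure. Calcein-AM staining, fluorescence 494/517 nm in detection zone; loss-of-signal vs DMSO; cytochalasin D control.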
# [14] = ArunA_Migration_hNC: ArunA Biomedical's Oris Neural Crest (hNC) Cell Migration Assay (AID 2283755)
# Summary of the method: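 Human H9-derived neural crest stem cells, 60,000/well on Matrigel, 16 h at 37C, then 72 h chemical exposure after seeding-stopper removal. Migration into detection zone read as calcein-AM fluorescence (ex494/em517), relative to DMSO.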
# [15] = ArunA_NOG_NucleusCount: ArunA Biomedical's Neurite Outgrowth (NOG) Assay for Nucleus Count (AID 2283756)
# Summary of the method: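 Human H9-derived differentiated neurons were exposed for 48 h right after seeding. Hoechst-stained nuclei gated by size and intensity were counted by automated high-content imaging as viable neurons. Loss of signal vs DMSO.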
# [16] = ArunA_NOG_BranchPointsPerNeurite: ArunA Biomedical's Neurite Outgrowth (NOG) Assay for Branch Points Per Neurite (AID 2283759)
# Summary of the method: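 Automated image analysis traced neurites (processes >10 um) from valid cell bodies after Hoechst and βIII-tubulin staining. hNN cells from H9 embryonic stem cells, 48 h exposure. Fitted bidirectionally against DMSO.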
# Luciferin 4-monooxygenase (Photinus pyralis), sequence (P08659 whole entry, looked up): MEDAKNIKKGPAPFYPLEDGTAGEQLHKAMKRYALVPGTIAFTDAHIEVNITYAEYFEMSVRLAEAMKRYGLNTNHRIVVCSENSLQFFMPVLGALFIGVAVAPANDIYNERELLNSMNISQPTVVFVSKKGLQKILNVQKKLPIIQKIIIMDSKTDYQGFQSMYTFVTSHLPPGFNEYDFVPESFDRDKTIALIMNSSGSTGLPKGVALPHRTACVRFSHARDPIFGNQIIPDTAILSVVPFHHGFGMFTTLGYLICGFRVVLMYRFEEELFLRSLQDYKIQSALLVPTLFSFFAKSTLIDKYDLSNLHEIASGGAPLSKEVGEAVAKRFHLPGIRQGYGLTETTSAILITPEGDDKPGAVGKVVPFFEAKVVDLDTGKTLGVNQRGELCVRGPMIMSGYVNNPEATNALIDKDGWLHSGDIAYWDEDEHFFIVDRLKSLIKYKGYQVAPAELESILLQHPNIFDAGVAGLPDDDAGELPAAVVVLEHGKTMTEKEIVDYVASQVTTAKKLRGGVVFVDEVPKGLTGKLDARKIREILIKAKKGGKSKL
structure (smiles),measurement,setting,value
Nc1c(Cl)cc([N+](=O)[O-])cc1Cl,outcome,[1],inactive
same,AC50,[2],93.6 µM (active)
CC(=NC#N)N(C)Cc1ccc(Cl)nc1,outcome,[1],inactive
same,outcome,[3],inactive
same,outcome,[4],inactive
same,outcome,[2],inactive
CCCCSP(=O)(SCCCC)SCCCC,outcome,[1],inactive
same,outcome,[4],inactive
same,outcome,[2],inactive
CCOP(=O)(SC(C)CC)N1CCSC1=O (stereo unspecified),outcome,[1],inactive
same,outcome,[5],inactive
same,outcome,[3],inactive
same,outcome,[2],inactive
same,outcome,[6],inactive
CCCSP(=O)(OCC)SCCC,outcome,[1],inactive
same,outcome,[4],inactive
same,outcome,[7],inactive
same,outcome,[2],inactive
same,outcome,[6],inactive
CCOC(=O)CC(SP(=O)(OC)OC)C(=O)OCC (stereo unspecified),outcome,[1],inactive
same,outcome,[5],inactive
same,outcome,[3],inactive
same,outcome,[2],inactive
same,outcome,[8],inactive
same,outcome,[6],inactive
CSC1=N[C@@](C)(c2ccccc2)C(=O)N1Nc1ccccc1,outcome,[3],inactive
same,AC50,[9],30.1 µM (active)
same,AC50,[10],29.9 µM (active)
same,AC50,[2],37.6 µM (active)
same,outcome,[6],inactive
Cc1cc(C2CC2)nc(Nc2ccccc2)n1,AC50,[2],62.8 µM (active)
CNC(=O)Oc1cccc2c1OC(C)(C)O2,outcome,[7],inactive
same,outcome,[2],inactive
COc1ccc(C(=CC(=O)N2CCOCC2)c2ccc(Cl)cc2)cc1OC,AC50,[11],0.119 µM (active)
same,outcome,[9],inactive
same,outcome,[10],inactive
same,outcome,[7],inactive
same,AC50,[2],42.9 µM (active)
C=C(C)[C@H]1Cc2c(ccc3c2O[C@@H]2COc4cc(OC)c(OC)cc4[C@@H]2C3=O)O1,outcome,[4],inactive
same,AC50,[11],0.347 µM (active)
same,AC50,[9],0.279 µM (active)
same,AC50,[10],0.333 µM (active)
same,AC50,[2],0.193 µM (active)
same,outcome,[6],inactive
CCOP(=S)(OCC)SCCSCC,AC50,[11],72.2 µM (active)
same,AC50,[9],31.1 µM (active)
same,AC50,[10],34.3 µM (active)
same,outcome,[2],inactive
CON=C(C(=O)OC)c1ccccc1CON=C(C)c1cccc(C(F)(F)F)c1,outcome,[3],inactive
same,outcome,[11],inactive
same,outcome,[9],inactive
same,outcome,[2],inactive
CCOP(=S)(OCC)Oc1cc(C)nc(C(C)C)n1,outcome,[12],inactive
same,AC50,[11],79.1 µM (active)
same,AC50,[9],73.3 µM (active)
same,AC50,[10],75.2 µM (active)
same,outcome,[7],inactive
same,outcome,[2],inactive
same,outcome,[6],inactive
CCc1cccc(C)c1N(C(=O)CCl)C(C)COC (stereo unspecified),outcome,[3],inactive
same,outcome,[12],inactive
same,outcome,[7],inactive
same,outcome,[2],inactive
CC(C)N(C(=O)SCC(Cl)=C(Cl)Cl)C(C)C,outcome,[4],inactive
same,AC50,[9],12.4 µM (active)
same,AC50,[10],12.2 µM (active)
same,outcome,[2],inactive
C[Si](Cn1cncn1)(c1ccc(F)cc1)c1ccc(F)cc1,outcome,[3],inactive
same,AC50,[11],76.6 µM (active)
same,AC50,[9],30.2 µM (active)
same,AC50,[10],50.7 µM (active)
same,outcome,[7],inactive
same,AC50,[2],35.9 µM (active)
same,outcome,[13],inactive
same,outcome,[14],inactive
same,outcome,[15],inactive
same,outcome,[16],inactive
CNC(=O)ON=C(SC)C(=O)N(C)C,outcome,[3],inactive
same,outcome,[4],inactive
same,outcome,[7],inactive
same,outcome,[2],inactive
CCOP(=S)(Oc1cnc(C(C)(C)C)nc1)OC(C)C (stereo unspecified),outcome,[2],inactive
same,AC50,[6],61.8 µM (active)
CCOP(=S)(OCC)Oc1ccc([N+](=O)[O-])cc1,outcome,[4],inactive
same,outcome,[7],inactive
same,outcome,[2],inactive
same,AC50,[6],26.9 µM (active)
CNc1cnn(-c2cccc(C(F)(F)F)c2)c(=O)c1Cl,outcome,[11],inactive
same,outcome,[9],inactive
same,outcome,[10],inactive
same,outcome,[7],inactive
same,outcome,[2],inactive
COP(=O)(OC)OC(Br)C(Cl)(Cl)Br (stereo unspecified),outcome,[3],inactive
same,outcome,[12],inactive
same,outcome,[2],inactive
CCOP(=O)(NC(C)C)Oc1ccc(SC)c(C)c1 (stereo unspecified),outcome,[7],inactive
same,AC50,[2],33.3 µM (active)
same,outcome,[6],inactive
CCOP(=S)(OCC)OC(Cl)C(Cl)(Cl)Cl (stereo unspecified),outcome,[5],inactive
same,outcome,[2],inactive
same,outcome,[6],inactive
CCOP(=S)(OCC)Oc1ccc2c(C)c(Cl)c(=O)oc2c1,AC50,[4],0.0125 µM (active)
same,AC50,[11],50 µM (active)
same,outcome,[9],inactive
same,outcome,[10],inactive
same,outcome,[7],inactive
same,outcome,[2],inactive
same,outcome,[6],inactive
CSc1nnc(C(C)(C)C)c(=O)n1N,AC50,[11],0.0961 µM (active)
same,outcome,[9],inactive
same,outcome,[7],inactive
CC1(C(=O)Nc2ccc(O)c(Cl)c2Cl)CCCCC1,outcome,[7],inactive
same,outcome,[2],inactive
same,outcome,[6],inactive
CCCOCC(=Nc1ccc(Cl)cc1C(F)(F)F)n1ccnc1,outcome,[7],inactive
same,outcome,[2],inactive
same,AC50,[6],36.8 µM (active)
CC(C)[C@H](C(=O)O[C@H](C#N)c1cccc(Oc2ccccc2)c1)c1ccc(Cl)cc1,AC50,[3],7.47 µM (active)
same,AC50,[11],50 µM (active)
same,AC50,[9],80.5 µM (active)
same,AC50,[10],74.2 µM (active)
same,outcome,[7],inactive
same,AC50,[2],1.53 µM (active)
COP(=O)(OC)C(O)C(Cl)(Cl)Cl (stereo unspecified),outcome,[4],inactive
same,outcome,[2],inactive
CCCCOC(=O)[C@@H](C)Oc1ccc(Oc2ccc(C#N)cc2F)cc1,outcome,[3],inactive
same,outcome,[4],inactive
same,AC50,[11],85.7 µM (active)
same,AC50,[9],77.7 µM (active)
same,AC50,[10],84.8 µM (active)
same,outcome,[2],inactive
CCC(=O)Nc1ccc(Cl)c(Cl)c1,outcome,[7],inactive
same,outcome,[2],inactive
same,outcome,[6],inactive
COP(=O)(OC)SCn1c(=O)oc2cc(Cl)cnc21,outcome,[3],inactive
same,outcome,[4],inactive
same,outcome,[2],inactive
same,outcome,[6],inactive
CNC(=O)ON=C(C)SC,outcome,[3],inactive
same,outcome,[7],inactive
same,outcome,[2],inactive
CC(C1CC1)C(O)(Cn1cncn1)c1ccc(Cl)cc1 (stereo unspecified),outcome,[3],inactive
same,outcome,[12],inactive
same,outcome,[4],inactive
same,AC50,[11],50 µM (active)
same,AC50,[9],83 µM (active)
same,AC50,[10],77.4 µM (active)
same,outcome,[7],inactive
same,AC50,[2],26.2 µM (active)
N#CSCSC#N,outcome,[12],inactive
same,outcome,[4],inactive
same,AC50,[11],20.5 µM (active)
same,AC50,[9],7.75 µM (active)
same,AC50,[10],14.2 µM (active)
same,AC50,[2],17.9 µM (active)
same,AC50,[6],53.8 µM (active)
